Screening results deposited in PubChem BioAssay by Broad Institute.
RAD52 anneal inh: RAD52 DNA annealing inhibitors, primary screen, biochemical, FRET, single point, set 2; recombinant RAD52 DNA annealing, FRET fluorescence; 0.46% of 360,000 active; inhibition, % at 18.7 µM; DNA repair protein RAD52 homolog (Homo sapiens), P43351;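 active means every replicate showing at least 50% inhibition; inconclusive means mean inhibition at least 50% but not in every replicate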
Target sequence (P43351 whole entry, looked up): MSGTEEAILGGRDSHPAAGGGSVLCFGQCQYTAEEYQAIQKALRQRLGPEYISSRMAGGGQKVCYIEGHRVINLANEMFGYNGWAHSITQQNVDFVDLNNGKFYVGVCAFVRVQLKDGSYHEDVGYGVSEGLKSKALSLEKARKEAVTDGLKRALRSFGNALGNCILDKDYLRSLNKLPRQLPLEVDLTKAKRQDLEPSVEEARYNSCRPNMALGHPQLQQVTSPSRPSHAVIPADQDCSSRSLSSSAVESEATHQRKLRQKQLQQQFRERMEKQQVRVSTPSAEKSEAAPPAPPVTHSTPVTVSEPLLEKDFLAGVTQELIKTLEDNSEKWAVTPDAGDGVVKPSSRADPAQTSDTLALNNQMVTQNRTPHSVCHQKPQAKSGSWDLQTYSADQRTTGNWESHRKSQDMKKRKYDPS
ERAP1 HTS inh: human ERAP1 aminopeptidase inhibitors, primary screen, biochemical, single point, plate reader. Endoplasmic reticulum aminopeptidase 1 (Homo sapiens), Q9NZ08. recombinant ERAP1, Leu-AMC fluorescence, 60 min. inhibition, % at 10.7 µM. 0.15% of 340,000 active. AID 652197, 2013;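 active means mean replicate inhibition of at least 30%, or all replicates individually reaching that 30% level; inactive means mean below 30% and not every replicate reaching it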
FGF22 binding: binders of human FGF22 protein, primary screen, FGF22 synaptogenesis inhibitor project, biophysical, thermal shift, single point. recombinant FGF22 thermal shift, SYPRO orange fluorescence; percent of sucrose octasulfate shift, DMSO zero. activity (Tm shift, normalised), % at 9.99 µM. 1.5% of 340,000 active. AID 651658, 2012;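 active means mean Tm shift, scaled 0 neutral to 100 positive control, at about 1.3% or above, every replicate too, limit read from the data; inconclusive means no clear call, values can overlap the other calls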
Target sequence (Q9HCT0 whole entry, looked up): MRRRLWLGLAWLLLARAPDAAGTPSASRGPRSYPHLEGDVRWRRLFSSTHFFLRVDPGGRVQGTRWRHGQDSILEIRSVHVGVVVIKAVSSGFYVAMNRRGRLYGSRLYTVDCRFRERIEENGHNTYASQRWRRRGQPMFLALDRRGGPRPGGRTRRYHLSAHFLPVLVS
DENV2 CPE: inhibitors of DENV2 cytopathic effect, primary screen, cell-based, plate reader, single concentration; CPE inhibition, % at 9.99 µM; DENV2-infected cells, cytopathic effect rescue; AID 651640, 2012; 1.7% of 350,000 active; in the data active means CPE inhibition above about 20%, passing the limit was not always enough; inconclusive means no clear call, values can overlap the other calls; tested in BHK-21 cells
MLL AF4-AF9 inh: inhibitors of AF4 peptide binding to AF9, primary screen, biochemical, AlphaScreen, biotin-AF4 peptide, FLAG-AF9, single point. inhibition, % at 10 µM. 0.47% of 350,000 active. Protein AF-9 (Homo sapiens), P42568. AID 651704, 2012;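 active means every replicate reaching a set inhibition limit, whatever the replicate mean, cut at about 25% in these data; inconclusive means mean inhibition reaches that limit but some replicates miss it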
Of the large screens only hits and unclear results are named; the others gave an inactive call; ! = repeats disagree. Only some compounds are listed: those with a hit (about 4% of all), similar ones and a draw of the others.

COc1ccc(NC(=O)Nc2cccc3c2O[C@H](CN(C)Cc2ccc(Oc4ccccc4)cc2)[C@@H](C)CN([C@H](C)CO)C3=O)cc1	none
CCC/C(=C1/c2ccccc2C(=O)N1c1ccccc1)c1c(C)noc1C	FGF22 binding 43
C=CCOC(=O)[C@@]12O[C@]3(COC[C@H](c4ccccc4)N3C1=O)[C@@H]1C(=O)N(c3ccccc3)C(=O)[C@@H]12	none
COC(=O)N1C(=O)[C@](c2ccsc2)(C(C)C)N1C(=O)OC	DENV2 CPE 47.8
C[C@H](CO)N1C[C@H](C)[C@H](CN(C)C(=O)Nc2ccc(F)cc2)OCc2ccccc2-c2c(n(C)c3ccccc23)C1=O	DENV2 CPE 73!
Cn1cnc(S(=O)(=O)N2CC[C@@H]3[C@H](CO)Nc4ccc(C#Cc5ccc(F)cc5)cc4[C@@H]32)c1	DENV2 CPE 27
O=C(Nc1ccc(F)cc1)N1C[C@@H]2N[C@H](C1)C2c1ccc(/C=C/c2ccccc2)cc1 (some centres undefined)	none (no result: RAD52 anneal inh, ERAP1 HTS inh, MLL AF4-AF9 inh)
CC1CCN(C(C(=O)Nc2ccc3c(c2)OCO3)c2ccccc2)CC1 (centres undefined)	MLL AF4-AF9 inh 51.5
O=C(C1CC1)N1C[C@H]2[C@@H](c3ccccc31)[C@H](CO)N2Cc1ccccc1Cl	none
O=C(Nc1ccccc1F)N1CC(=O)N2[C@@H](CO)[C@@H](c3ccc(C#Cc4ccccc4)cc3)[C@@H]2C1	none (no result: FGF22 binding)
OC[C@@H]1[C@@H](c2ccccc2)C2(CN(Cc3nccs3)C2)N1Cc1ccccc1	DENV2 CPE 20
CCc1cc(Cn2nc(-c3ccccc3C)cc2C(=O)O)on1	DENV2 CPE 24.7 (no result: MLL AF4-AF9 inh)
Cc1cc(NCCCCCCCNc2cc(C)nc3cc([N+](=O)[O-])ccc23)c2ccc([N+](=O)[O-])cc2n1	RAD52 anneal inh 77.2
Fc1cccc(NC(=S)N2CCN(c3ccccn3)CC2)c1	none
COc1ccc(-c2ccc3c(c2)[C@H]2[C@H](CCN2C(=O)Nc2ccccc2OC)[C@H](CO)N3C)cc1	none
COc1cccc(-c2cnc3c(c2)C(=O)N([C@H](C)CO)C[C@@H](C)[C@H](CN(C)Cc2ccncc2)O3)c1	none
C[C@@H]1CCCCO[C@@H](CN(C)S(=O)(=O)c2ccc(F)cc2)[C@H](C)CN([C@H](C)CO)C(=O)c2cc(NC(=O)Nc3ccc(F)cc3)ccc2O1	none (no result: RAD52 anneal inh, ERAP1 HTS inh, MLL AF4-AF9 inh)
Cc1cc(C)c2[nH]c(C(=O)Nc3ccc4c(c3)OCO4)cc2c1	DENV2 CPE 24 (no result: ERAP1 HTS inh)
O=C(O)C[C@@H]1C[C@@H]2c3cc(NC(=O)CC4CC4)ccc3O[C@@H]2[C@H](CO)O1	DENV2 CPE 30
C[C@H](CO)N1C[C@H](C)[C@@H](CN(C)S(=O)(=O)c2ccccc2)Oc2ncc(Br)cc2C1=O	none
CN(C)CC(=O)N[C@@H]1C=C[C@@H](CC(=O)NCCN2CCCCC2)O[C@H]1CO	none
CCCC(=O)Nc1ccc2c(c1)OC[C@@H](C)N(CCC(F)(F)F)C[C@@H](C)[C@H](OC)CN(C)C2=O	none
COc1ccc2c3c([nH]c2c1)[C@H](CO)N(C(=O)CN(C)C)CC31CCN(Cc2ccncc2)CC1	none
CO[C@H]1CN(C)C(=O)c2cc(NC(C)=O)ccc2OC[C@H](C)N(Cc2ccccc2C(=O)O)C[C@@H]1C	none
COc1ccc(S(=O)(=O)Nc2ccc3c(c2)CC(=O)N([C@H](C)CO)C[C@H](C)[C@H](CN(C)Cc2ccc(Cl)c(Cl)c2)O3)cc1	DENV2 CPE inconclusive
CC/C=C/C(=O)N1CC2(CC(c3cccc(NC(=O)COc4ccc(Cl)cc4)c3)=NO2)C[C@H]1C(N)=O (some centres undefined)	DENV2 CPE 22.3
C[C@@H]1CN([C@@H](C)CO)C(=O)Cc2cc(NS(C)(=O)=O)ccc2O[C@@H]1CN(C)Cc1ccc(Oc2ccccc2)cc1	none
C#CCCCCCCCCC(=O)NCCCC	FGF22 binding 43.3
O=C(c1ccc(F)cc1)N1CC(=O)N2[C@H](C1)[C@H](c1ccc(-c3ccccc3F)cc1)[C@@H]2CO	DENV2 CPE 25.8 (no result: FGF22 binding)
C[C@H]1CN([C@@H](C)CO)C(=O)Cc2cc(NC(=O)CCCCCC(=O)Nc3ccccc3N)ccc2O[C@@H]1CN(C)C(=O)Nc1ccc(F)cc1	none
COC(=O)CN1CC(=O)N(c2ccccc2)C1=S	FGF22 binding 43
N/C(Cc1cccc2ccccc12)=N\OC(=O)c1ccc2c(c1)OCO2	FGF22 binding 44
CCN(CC)CCCn1c(=S)[nH]c2cc(Cl)ccc2c1=O	none (no result: DENV2 CPE)
C[C@@H]1CN([C@H](C)CO)S(=O)(=O)c2ccc(C#Cc3ccccc3)cc2O[C@@H]1CN(C)C(=O)c1ccccn1	DENV2 CPE 42.2
O=C1O[C@@H](c2ccccc2)[C@@H](c2ccccc2)N2[C@@H](c3ccccc3OCCO)[C@]3(C(=O)Nc4ccc(C#CCCO)cc43)[C@@H](C(=O)N3CCCCCCC3)[C@H]12	RAD52 anneal inh 73
C[C@@H]1CN([C@H](C)CO)S(=O)(=O)c2ccc(-c3cccc(C(=O)N(C)C)c3)cc2O[C@H]1CN(C)C(=O)Nc1ccc(F)cc1	DENV2 CPE 27!
O=Cc1ccc(-n2cc(C=O)c3ccccc32)cc1	FGF22 binding 43
CN(CCc1ccccn1)C(=O)CCC1CCCN(C(=O)c2cccc(N(C)C)c2)C1 (centres undefined)	DENV2 CPE 35
CCN(CC)CCN(CC(=O)N(C1CCCCC1)C1CCCCC1)C(=O)c1cccnc1	FGF22 binding 44 (no result: DENV2 CPE)
CCOC(=O)c1cnc2ccc(OCC)cc2c1NCCN1CCOCC1	none
Cc1nn(-c2ccc3ccccc3c2)c(=O)c2ccccc12	FGF22 binding 44
COc1ccc(CN2CC3(CCN(C(=O)Cc4ccncc4)CC3)c3c([nH]c4cc(OC)ccc34)[C@@H]2CO)cc1	none
C[C@H](NC(=O)C1CCN(S(=O)(=O)c2ccccc2)CC1)C(=O)NCc1cccnc1	DENV2 CPE 37
C=CC(C)(O)CCC=C(C)C (centres undefined)	DENV2 CPE 101.1
Cc1ccc(S(=O)(=O)Nc2cccc3c2O[C@@H](CN(C)C(=O)Nc2ccc(F)cc2)[C@H](C)CN([C@H](C)CO)C3=O)cc1	none
CCn1c2c(c(=N)c3c1CCC3)CCC2	none
Cc1ccc([C@H]2C[C@@H](n3cc(-c4ccc(F)cc4)nn3)[C@H](O)CN2C(=O)c2cccs2)cc1	DENV2 CPE 32
O=S(=O)(N[C@@H]1CC[C@@H](CCn2cc(-c3ccccc3F)nn2)O[C@H]1CO)c1ccc(F)cc1	none
